MRP resist rev – reverses drug resistance mediated by MRP; H69AR cells + 2 uM doxorubicin, CellTiter-Glo, 72 h; differential viability (reversal), % at 10 µM; actives 0.04% (n = 85,000);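 active = viability drop by adding the cancer drug above about 55%, with treated viability meeting a 40% cutoff, limit read from the data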;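 also: viability without doxorubicin minus viability with 2 µM doxorubicin for each compound; larger differential means the compound sensitizes cells more to doxorubicin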
CYP2C9 inh – blocks human cytochrome P450 2C9. CYP2C9 Supersomes, luciferin-H conversion, luminescence. AID 777. actives 20% (n = 96,000). P11712. inhibition, % at 5 µM;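 active = blocking of liver enzyme CYP2C9 beyond about 50% at 5 µM, limit read from the data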
CYP2C19 act – increases human CYP2C19 enzyme activity; recombinant CYP2C19, luciferin-H EGE luminescence; stronger effect = higher value; 0 = fully inhibited enzyme, 1 = untreated enzyme; activation factor at 5 µM; AID 1025; 96,000 tested, under 10 active; P33261;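 active = activation factor of at least 2 at 5 µM in the primary screen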;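 also: 0 = wells with 2.5 mM tranylcypromine and 1 = vehicle-only wells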
Target sequence (P33261 whole entry, looked up): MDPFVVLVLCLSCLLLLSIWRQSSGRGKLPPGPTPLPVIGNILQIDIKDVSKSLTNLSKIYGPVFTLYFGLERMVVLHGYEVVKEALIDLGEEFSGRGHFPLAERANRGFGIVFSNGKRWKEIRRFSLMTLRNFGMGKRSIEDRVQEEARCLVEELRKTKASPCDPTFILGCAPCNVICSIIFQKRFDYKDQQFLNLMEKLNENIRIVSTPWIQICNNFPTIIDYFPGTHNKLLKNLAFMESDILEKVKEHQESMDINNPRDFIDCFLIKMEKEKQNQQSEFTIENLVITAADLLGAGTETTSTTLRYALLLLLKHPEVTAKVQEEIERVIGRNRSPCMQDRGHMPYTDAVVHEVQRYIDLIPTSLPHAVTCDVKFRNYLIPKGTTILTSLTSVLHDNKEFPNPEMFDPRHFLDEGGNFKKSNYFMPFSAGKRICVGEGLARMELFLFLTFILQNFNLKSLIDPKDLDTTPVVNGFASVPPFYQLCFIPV
CYP2C9 act – increases human cytochrome P450 2C9 activity; recombinant CYP2C9, luciferin-H conversion, luminescence; stronger effect = higher value; factor 1 = untreated enzyme, 0 = blocked; activation factor at 5 µM; actives 1.4% (n = 96,000); AID 1024;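 active = activation factor of 2 or more for CYP2C9 at a 5 µM dose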;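 also: 0 = sulfaphenazole-blocked wells and 1 = vehicle-only wells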
CYP2C19 inh – inhibitors of human CYP2C19; CYP2C19 Supersomes, luciferin-H EGE luminescence, 30 min; AID 778; inhibition, % at 5 µM; P33261; actives 21% (n = 96,000);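 active = CYP2C19 inhibition above a set limit at 5 µM in the primary screen, cut at about 50% in these data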;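 also: plate controls were negative control wells for no effect and 2.5 mM tranylcypromine positive control for full effect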
MRP-1 activ – activates MRP-1 | H69AR cells + doxorubicin, viability rescue, CellTiter-Glo | viability increase, % at 10 µM | actives 0.61% (n = 140,000);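 active = viability gain under doxorubicin at or above a set limit, the compound median plus 3 SD, cut at about 4.7% in these data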;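 also: MRP-1 overexpressing cells given doxorubicin 25 µM after compound pretreatment; 18-22 h compound pretreatment then 72 h with doxorubicin before readout; 0% = doxorubicin-only wells and 100% = vehicle-treated cells without doxorubicin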
The depositor's hits bear a star; . = no result shown. Most compounds without a hit are left out; they make up all but 21% or so of the library.

SMILES | MRP resist rev | CYP2C9 inh | CYP2C19 act | CYP2C9 act | CYP2C19 inh | MRP-1 activ
CCCc1cc2c(OC(=O)CC)c(-c3ccc(C(=O)OCC)o3)c(=O)oc2cc1OC | . | . | . | . | . | 3
COc1ccc(N2CCN(c3oc(COc4ccc(Cl)cc4)nc3C#N)CC2)cc1 | . | 50* | 0.6 | 0.5 | 35 | 5.8*
Cc1cc(C)cc(OCC(=O)N2CCCCCC2)c1 | 4 | -16 | 0.5 | 1.2 | 54* | -1
CC(C)NS(=O)(=O)c1ccc(OCC(=O)Nc2cccc3ccccc23)cc1 | 17 | 82* | 0.1 | 0.2 | 88* | -1
N#CCCN1CCN(S(=O)(=O)c2ccc(S(=O)(=O)N3CCOCC3)cc2)CC1 | 15 | -1 | 1.1 | 1 | -14 | 0
CCCNC(=O)COC(=O)c1[nH]c(C)c(C(=O)OCC)c1C | -1 | 64* | 0.6 | 0.4 | 44 | -2
Cc1[nH]c2ccccc2c1/C=C(\C#N)S(=O)(=O)c1ccccc1 | -15 | 67* | 0.8 | 0.3 | 20 | -1
Cc1c(Cl)ccc2c1NC(=O)C21NC(CCC(N)=O)[C@H]2C(=O)N(c3ccc(Cl)cc3)C(=O)[C@H]21 (stereo not given in full) | 5 | 70* | 0.4 | 0.3 | 57* | 0
O=C(N/N=C/c1cccs1)c1ccc2c(c1)OCO2 | . | . | . | . | . | -1
COc1ccc(CCNC(=O)Cn2cc(C(F)(F)F)cc(Cl)c2=O)cc1 | . | . | . | . | . | -1
COc1ccc(C2CC(c3cccs3)=NN2C(=O)CSC2=NN3CCCC(=O)N=C3S2)cc1 (stereo not given) | 11 | 25 | 1 | 0.7 | 3 | -3
COc1ccc2[nH]cc(C(=O)CN3CCC(C)CC3)c2c1 | -5 | 19 | 0.6 | 0.8 | 40 | -2
Cc1nn2c(N3CCN(C(=O)c4ccco4)CC3)cc(C(C)(C)C)nc2c1-c1ccccc1 | 0 | 58* | 0.9 | 0.4 | 9 | -6
COc1ccc2c(c1[N+](=O)[O-])CCC/C2=N/OC(=O)c1cccc2ccccc12 | -12 | -96 | 0.9 | 2* | 8 | 0
CC(C)NC(=S)N/N=C/c1cccs1 | . | 37 | 0.2 | 0.6 | 82* | 0
COc1ccc(OC)c(S(=O)(=O)n2nc(-c3ccccc3)cc2N)c1 | 10 | 39 | 0.8 | 0.6 | 24 | -1
COc1ccc(S(=O)(=O)NC2CCCC2)c(Cl)c1Cl | 9 | 54* | 0 | 0.5 | 98* | -1
COc1ccc(-c2noc(CN(C(=O)c3ccc(OC(C)=O)cc3)C(C)C)n2)cc1OC | -8 | 47 | 0.7 | 0.5 | 32 | -4
COCCNC(=O)CN(C)S(=O)(=O)c1ccc(Br)cc1 | -2 | . | . | . | . | 0
O=C(c1ccc(Cl)cc1Cl)C1(n2cncn2)Oc2ccccc2C1O (stereo not given) | -19 | 93* | 0 | 0.1 | 99* | -2
O=C(NC(=S)NCCCN1CCOCC1)c1ccc([N+](=O)[O-])cc1 | . | . | . | . | . | -3
Cc1cccc(-c2noc(Cc3ccc(Cl)cc3)n2)c1 | 12 | 56* | 0.2 | 0.4 | 80* | 4
COc1ccc(N=C(C)C2=C(O)COC2=O)cc1 | -7 | 4 | 0.9 | 1 | 7 | -1
N#C/C(=C/c1ccc(CNS(=O)(=O)c2ccccc2)o1)C(=O)NCc1ccccc1 | . | . | . | . | . | -2
Cc1cc(S(=O)(=O)Nc2cc(C)c(O)c(C)c2)c(C)s1 | -2 | 4 | 0 | 1 | 100* | -3
SMILES | MRP resist rev | CYP2C9 inh | CYP2C19 act | CYP2C9 act | CYP2C19 inh | MRP-1 activ
Cn1c(=O)c2c(nc(CN3CCc4ccccc4C3)n2CC(=O)c2ccccc2)n(C)c1=O | 3 | . | . | . | . | .
O=C(CCNS(=O)(=O)c1cccs1)N1CCCCCC1 | 16 | -6 | 0.8 | 1.1 | 19 | -1
CC(C)c1nc2sc3c(=O)n(N)cnc3c2c2c1COC(C)(C)C2 | . | . | . | . | . | -2
O=C(NC(=S)Nc1nc(-c2ccccc2)cs1)c1cccs1 | . | . | . | . | . | -1
O=C1CC(N2C(=O)/C(=C/C=C/c3ccccc3)SC2=S)C(=O)N1c1ccccc1 (stereo not given) | . | . | . | . | . | 1
C/C(N)=C(/C#N)C(=O)CSc1nnc(SCc2ccc(Cl)cc2)s1 | 8 | 71* | 0.7 | 0.3 | 31 | -1
COc1ccc(-c2coc3cc4oc(=O)cc(-c5ccccc5)c4cc23)cc1F | . | . | . | . | . | -6
CC(C)(C)N1C(=O)c2ccc(C(=O)NCc3ccco3)cc2C1=O | -7 | 47 | 0.8 | 0.5 | 23 | -1
O=S1(=O)C=C(SCc2cccc(Cl)c2)Nc2ccccc21 | . | 74* | 0.1 | 0.3 | 86* | -3
COc1ccc(CCNC(=O)CCC(=O)N2CCN(S(=O)(=O)c3ccc(Cl)cc3)CC2)cc1OC | 15 | 14 | 1 | 0.9 | 0 | -2
COC(=O)c1ccc(C2C(C(C)=O)=C(O)C(=O)N2CCO)cc1 (stereo not given) | 7 | 3 | 1 | 1 | 0 | -1
C=CCn1c(NC(=O)c2ccc(Br)o2)c(S(=O)(=O)c2ccccc2)c2nc3ccccc3nc21 | -4 | 53* | 0.9 | 0.5 | 7 | -2
CCC(=O)OCc1c(C(F)(F)F)nn(C)c1Sc1ccc(F)cc1 | . | 41 | 0.4 | 0.6 | 61* | -4
Cc1cc(C)c2c(=O)n(-c3ccccc3)[nH]c2n1 | 6 | -5 | 1 | 1.1 | -3 | 2
COc1ccc(CCC(=O)Nc2ccc(Br)cn2)cc1 | -4 | 21 | 0.2 | 0.8 | 81* | -1
CC(C)(C)NC(=O)CN(C(=O)CS(=O)CC(=O)Nc1ccc(F)cc1)c1ccccc1 (stereo not given) | 4 | 71* | 0.9 | 0.3 | 7 | 0
O=C(Nc1ccc(-c2nc3ccccc3o2)cc1)c1ccc2c(c1)OCO2 | -21 | 15 | 0.9 | 0.9 | 7 | 0
COc1cc2c(=O)n(-c3ccc(C)cc3)c(=O)n(CC(=O)c3ccc4c(c3)OCO4)c2cc1OC | -27 | 2 | 1 | 1 | 4 | 0
CC(=O)CSc1nc2ccccc2o1 | 18 | . | . | . | . | 0
O=C(NCC1CCCO1)c1ccccc1-c1nc(-c2ccc(Cl)cc2)no1 (stereo not given) | 11 | 19 | 0.9 | 0.8 | 10 | -1
Cn1c(=O)c2c(ncn2Cc2ccc(Cl)c(Cl)c2)n(C)c1=O | 15 | 61* | 0.1 | 0.4 | 92* | -4
CC(C)CCC1CC(CSC(=N)N)OC1=O (stereo not given) | -6 | -17 | 1 | 1.2 | 1 | 5.1*
CN(C(=O)c1ccco1)c1nc2c(s1)CCCC2 | -19 | 62* | 0.6 | 0.4 | 45 | -3
CC(=O)Nc1ccc(C2Nc3ccccc3C(=O)N2C2CCCCC2)cc1 (stereo not given) | -6 | 84* | 0.5 | 0.2 | 47 | -3
CCCn1c(SCC(=O)NCCc2ccccc2)nnc1-c1ccco1 | 5 | . | . | . | . | -1
Cc1cccc(C)c1NC(=O)CSc1nnc(-c2ccoc2C)n1C | -9 | -1 | 0.7 | 1 | 32 | -2
COc1cc(C(=O)OCCNC(=O)c2ccncc2)cc(OC)c1OC | . | . | . | . | . | -2
COc1ccc(S(=O)(=O)Nc2ccccc2)cc1OC | 1 | -7 | 0.1 | 1.1 | 90* | 0
